TIM10 inh – growth inhibitors of TIM10 yeast strain; S. cerevisiae TIM10 strain growth, BacTiter-Glo luminescence, 24 h; inhibition, % at 10 µM; 330,000 tested, 1.4% active;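 active = inhibition of 40% or more at the single tested concentration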;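 also: wild-type TIM10 isogenic control strain grown at permissive 25 °C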
MPTP inh – permeability transition pore inhibition | isolated mouse mitochondria, Ca2+ swelling absorbance, 30 min | inhibition, % at 10 µM | 360,000 tested, 1.4% active | AID 602449;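 active = inhibition of 50% or more, scaled per plate between neutral and stimulator controls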;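 also: 0% = DMSO wells given calcium and 100% = 1 mM EGTA wells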
tim23-1 inh – inhibits growth of tim23-1 mutant yeast | S. cerevisiae tim23-1 growth, BacTiter-Glo luminescence, 24 h | inhibition, % at 20 µM | AID 463212 | 330,000 tested, 1.3% active;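 active = growth inhibition of the mutant yeast at or above 50%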;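 also: temperature-sensitive mutant grown at 25 °C; plate controls were DMSO-treated mutant yeast for no effect and medium wells lacking yeast for full effect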
tim10-1 inh – inhibits growth of tim10-1 mutant yeast | S. cerevisiae tim10-1 ts strain growth, BacTiter-Glo, 24 h | inhibition, % at 20 µM | 330,000 tested, 2.2% active | AID 463190;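 active = inhibition of at least 40%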;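 also: mutant grown at 25 °C; 0% = DMSO wells with yeast and 100% = wells holding no yeast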
Mdm2 MdmX PPI – inhibitors of human Mdm2/MdmX interaction; 330,000 tested, 3% active; O15151+Q00987; AID 485346; SaOS-2 split-luciferase Mdm2/MdmX complementation, luminescence; inhibition, % at 8 µM;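 active = inhibition of at least 50% at 8 µM in the primary screen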
tim10-1 conf – tim10-1 yeast growth inhibition, confirmed; S. cerevisiae tim10-1 ts strain growth, BacTiter-Glo, 24 h; inhibition, % at 20 µM; shares compounds with tim10-1 inh; 7,400 tested, 56% active;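 active = inhibition of yeast growth at or above a set limit in either of two repeat tests at 20 µM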;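 also: tim10-1 mutant grown at permissive 25 °C to find synthetic lethal compounds; 0% = DMSO yeast wells and 100% = medium wells without yeast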
tim10 confirm – TIM10 yeast growth inhibition, confirmed | 4,600 tested, 63% active | shares compounds with TIM10 inh | inhibition, % at 10 µM | S. cerevisiae tim10 strain growth, BacTiter-Glo luminescence, 24 h;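 active = inhibition of yeast growth at or above a set limit in either of two replicates at 10 µM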;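 also: this counterscreen used the strain with wild-type TIM10; 0% = yeast with DMSO and 100% = medium wells lacking yeast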
tim23-1 confirm – tim23-1 yeast growth inhibition, confirmed | inhibition, % at 20 µM | S. cerevisiae tim23-1 growth, BacTiter-Glo luminescence, 24 h | AID 463218 | 4,400 tested, 83% active | shares compounds with tim23-1 inh;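 active = inhibition above about 39% in either of two replicate wells at 20 µM, limit read from the data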;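 also: temperature-sensitive tim23-1 mutant grown at 25 °C; 0% = DMSO wells with yeast and 100% = medium wells without yeast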
Mdm2-MdmX conf – confirmation of human Mdm2/MdmX interaction inhibitors; shares compounds with Mdm2 MdmX PPI; Mdm2-MdmX binding, luminescent assay; inhibition, % at 8 µM; 10,000 tested, 55% active; AID 489028; in the data active = inhibition above about 40%
Full FLuc ctr – full-length luciferase inhibition in Mdm2/MdmX counter-screen. SaOS-2 full-length luciferase counterscreen, luminescence. shares compounds with Mdm2 MdmX PPI. inhibition, % at 8 µM. 6,200 tested, 77% active. AID 504607;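 active = mean inhibition at 8 µM reaching about 37%, which flags the compound as non-specific, limit read from the data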;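 also: p53-null SaOS-2 cells with luciferase driven by a doxycycline-inducible promoter; compound on cells about two nights before reading with doxycycline added after day one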
MPTP counter – Rhodamine 123 counter-screen of mitochondrial pore hits; 5,000 tested, 78% active; shares compounds with MPTP inh; AID 624504; inhibition, % at 10 µM; isolated mitochondria, membrane potential, Rhodamine 123 fluorescence; in the data active = inhibition above about 22%;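 also: 0% = DMSO vehicle and 100% = positive control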
MPTP swell DR – dose response confirmation of mitochondrial permeability transition pore inhibitors. shares compounds with MPTP inh. isolated mitochondria swelling, absorbance. IC50, µM. 780 tested, 58% active. AID 651561; in the data active = IC50 below about 20 µM
MPTP cs DR – active in counter-screen for permeability transition pore inhibitors. IC50, µM. 780 tested, 49% active. shares compounds with MPTP inh. AID 651564. isolated mitochondria counterscreen, fluorescence read-out; in the data active = IC50 below about 80 µM
* hit, by the source's call; i = inactive; . = not tested or not shown. Hits are enriched below; roughly 6.3% of the tested compounds scored in any of these assays.

SMILES	TIM10 inh	MPTP inh	tim23-1 inh	tim10-1 inh	Mdm2 MdmX PPI	tim10-1 conf	tim23-1 confirm	Mdm2-MdmX conf	MPTP counter	others
O=C(NCc1ccc2c(c1)OCO2)c1ccc(Br)cc1	-71	0	37	-21	-12	.	.	.	.
Cc1cc(C(=O)N2CCC(C)(C(=O)NS(=O)(=O)C3CC3)C2)n(C(C)(C)C)n1 (stereo unspecified)	.	0	.	.	.	.	.	.	.
C=CC(C)(C)c1c(O)c(CC=C(C)C)c(O)c2c(=O)c3ccc(O)c(O)c3oc12	-1	85*	43	44*	92*	29*	.	86*	40*	Full FLuc ctr=55*
O=C(Nc1cc(Sc2ccccn2)cc([N+](=O)[O-])c1)c1cccc(F)c1	34	97*	48	44*	40	53*	.	.	70*
O=[N+]([O-])c1ccc(NC(=S)N2CCc3ccccc3C2)cc1	35	58*	44	41*	7	29	.	.	65*
Nc1nc(Cl)cc(N2CCC(c3cc(-c4ccc(Cl)cc4)n[nH]3)CC2)n1	35	98*	48	84*	84*	73*	.	-1	90*
Cc1ccc(S(=O)(=O)N2[C@@H](CO)CO[C@H]2CC(=O)c2cccc3ccccc23)cc1	.	10	.	.	.	.	.	.	.
COc1ccc(C(CNC(=O)c2ccc(C)c(S(=O)(=O)N3CCOCC3)c2)N2CCCC2)cc1 (stereo unspecified)	.	-2	.	.	.	.	.	.	.
CC(C)(C)C1=CC(=O)C(=O)C(C(C)(C)C)=C1	40*	80*	24	47*	18	39*	.	.	4	tim10 confirm=26
COc1ccccc1Cn1c(=O)c2ccccc2n2c(Sc3ncnc4sccc34)nnc12	45*	0	45	43*	76*	34*	.	30	.	tim10 confirm=30
COC1=CC(=O)OC(c2cccc(C(F)(F)F)c2)C1 (stereo unspecified)	.	0	.	.	.	.	.	.	.
O=C(NCCCOC(=O)c1ccccc1)c1ccccc1	.	-1	.	.	.	.	.	.	.
C/C(=N\NC(=S)NCC(C)(C)C)c1cc(F)cc(F)c1O	44*	85*	50	42*	48	41*	.	.	73*	tim10 confirm=60*
C[C@H]1CN([C@@H](C)CO)C(=O)CCCn2cc(nn2)CO[C@@H]1CN(C)S(=O)(=O)c1ccc(C#N)cc1	.	-1	.	.	.	.	.	.	.
OCCN1CCN(C2Cc3cc(Cl)ccc3Sc3ccc(Cl)cc32)CC1 (stereo unspecified) (tested in a mixture with another compound)	43*	84*	20	48*	59*	35*	.	30	-11	tim10 confirm=1
CCOc1ccc(NS(=O)(=O)c2cccs2)cc1S(=O)(=O)N1CCCC1	.	1	.	.	.	.	.	.	.
Cc1ccc(C)c2c1[nH]c1ccc([N+](=O)[O-])cc12	39	81*	68*	50*	26	31*	51*	.	82*
O=C(NNC(=S)Nc1cccc(C(F)(F)F)c1)c1cccc(Cl)c1	36	94*	41	50*	39	46*	.	.	86*
COCCNC(=O)C1(C)CCCN(C(=O)c2cc(F)ccc2C)C1 (stereo unspecified)	.	1	.	.	.	.	.	.	.
Cc1ccc(C(=O)N/N=C(/CC(=O)c2cccs2)C(F)(F)F)cc1	27	55*	47	47*	3	29*	.	.	82*
O=S(=O)(c1ccccc1F)N1CCN(c2nc(-c3cccnc3)nc3ccccc23)CC1	15	-2	45	15	-9	.	.	.	.
CCCCNC(=O)C1c2ccccc2OCC(=O)N1Cc1ccccc1 (stereo unspecified)	.	0	.	.	.	.	.	.	.
COc1cc(Cl)cc2c1Sc1ccccc1/C2=C/CCN(C)C	35	82*	-68	42*	69*	29	.	13	-4
O=C(Nc1nc2ccccc2[nH]1)c1cccc([N+](=O)[O-])c1	0	0	-20	0	-53	.	.	.	.
COC(=O)c1ccc2c(c1)C(C)(C)C(/C=C/c1ccc(O)cc1)=[N+]2C	56*	86*	73*	67*	85*	64*	68*	100*	-25	tim10 confirm=55*;Full FLuc ctr=51*
SMILES	TIM10 inh	MPTP inh	tim23-1 inh	tim10-1 inh	Mdm2 MdmX PPI	tim10-1 conf	tim23-1 confirm	Mdm2-MdmX conf	MPTP counter	others
Cc1cc(C)c2c(c1)/C(=C/C(=O)c1ccc(Br)s1)C(=O)N2	76*	-2	74*	78*	96*	69*	70*	41*	.	tim10 confirm=66*;Full FLuc ctr=87*
CC(=O)c1cccc(NC(=S)NCCC2=CCCCC2)c1	27	6	21	40	-5	28	.	.	.
CC(c1ccccc1)N1C(=O)/C(=C/c2ccncc2)SC1=S (stereo unspecified)	62*	70*	73*	66*	67*	61*	28	17	29*	tim10 confirm=73*
COc1ccc(/C=N/NC(=O)CCn2c3ccccc3c3ccccc32)cc1O	33	0	43	45*	53*	16	.	58*	.	Full FLuc ctr=60*
COC(=O)c1cc(=O)n(Cc2ccc(F)cc2)c(=NCc2ccc(F)cc2)s1	1	1	-7	15	25	.	.	.	.
COc1ccc(CCN2CC(C(=O)NCCCc3ccncc3)CCC2=O)cc1 (stereo unspecified)	.	0	.	.	.	.	.	.	.
Cc1ccsc1CNC(=O)C1(C)CCN1C(C)C (stereo unspecified)	.	0	.	.	.	.	.	.	.
CCCCOc1ccc(CONS(=O)(=O)c2ccc(NC(C)=O)cc2)cc1Cl	62*	94*	14	55*	4	47*	.	.	73*	tim10 confirm=48*
Fc1ccc(NC(=S)Nc2ccc(F)c(Cl)c2)cc1Cl	53*	92*	72*	71*	64*	61*	65*	28	89*	tim10 confirm=-15
CC1CCN(c2nc3nonc3nc2Nc2ccc(F)cc2)CC1	45*	73*	35	41*	-5	44*	.	.	75*	tim10 confirm=26
CCN(CC)c1ccc(NC(=O)c2cc(Cl)ccc2OC)cc1	26	99*	50*	43*	35	32*	44*	.	-17	MPTP swell DR=14*;MPTP cs DR=>80
N#Cc1ccccc1NC(=O)C1SC(=Nc2ccccc2)C(C(=O)Nc2ccc(Cl)cc2)=C1N (stereo unspecified)	30	62*	26	43*	5	29	.	.	65*
CN1CCN(C(c2ccc(Cl)cc2)c2cc(Cl)c3cccnc3c2O)CC1 (stereo unspecified)	3	75*	59*	40*	73*	24	71*	72*	-23	Full FLuc ctr=38*
